# In all, about 360,000 compounds went through this assay and about 6,000 (1.7%) were called active. A call without a number means that no potency is given here. Inconclusive results (about 8%) are left out. Calls follow the shape of the dose curve; as a rule, active = well fitted cell-killing curve with a large enough effect; inconclusive = small, poorly fitted or top-dose-only effect, or effect the other way; inactive = flat fitted curve, though single readings scatter. Only a selection was taken, and actives are over-represented in it overall.
# Assay: qHTS for induction of synthetic lethality in tumor cells producing 2HG: qHTS for the HT-1080-NT fibrosarcoma cell line;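 also: NT is the 2HG producing partner of a matched IDH1 knockdown line; nearly all actives have a fitted effect of over 55% in size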
# Conditions: HT-1080-NT fibrosarcoma viability, CellTiter-Glo ATP luminescence, 48 h; series mostly up to 46.1 µM
# Outline: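 Fibrosarcoma NT cells, 750 per well in 5% FBS RPMI, were exposed to compound for 48 hours. Viability: CellTiter-Glo luminescence.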
# Potency is read from the fitted curve at half-maximal effect.
row,Structure (SMILES),Potency
1,COc1ccc(C(O)c2nc(-c3ccc(OC)nc3)cs2)cc1 (stereo not given),inactive
2,CCCNC(=O)C1(C)CCN1C(=O)C1(c2ccccc2)CC1 (stereo not given),inactive
3,COc1cccc(C(O)c2nc(-c3ccc(C)c(C)c3)cs2)c1 (stereo not given),inactive
4,Cc1cccc(NC(=O)COC(=O)c2ccccc2OCc2cccc(Br)c2)c1,inactive
5,CC1(C)OC(=O)C2=C(C[C@@H](C3CCCCC3)O[C@@H]2c2ccc(Cl)cc2)O1,inactive
6,O=C(N=C1SC2CS(=O)(=O)CC2N1Cc1ccccc1)c1ccccc1 (stereo not given),inactive
7,COc1ccc([C@H]2CC(=O)C[C@@H](CCn3cc(CC4CCCC4)nn3)O2)cc1,inactive
8,O=C(Cc1ccccc1)Nc1ccc(NC(=O)c2cccnc2)cc1,inactive
9,Cc1ccccc1C1=N/C(=C/c2cccnc2)C(=O)O1,inactive
10,CCc1nc(C)cn1S(=O)(=O)c1cc([N+](=O)[O-])ccc1Cl,4.11 µM (active)
11,O=C(OCc1ccccc1)N1CCC2CC1c1cc(N3CCN(S(=O)(=O)c4cc(Cl)cc(Cl)c4)CC3)ccc12 (stereo not given),inactive
12,Cc1ccc(Cc2c(-c3ccccc3)nc3ccc(Cl)cn23)cc1,inactive
13,COC(=O)C1=CN(Cc2ccc(OC)c(OC)c2)C=C(C(=O)OC)C1c1cccs1,inactive
14,COc1ccc(Br)c(Cn2c(C)c(C(=O)NCc3cccs3)sc2=O)c1,inactive
15,Cc1ccc(-c2nc3ccc(Cl)cn3c2Cc2ccccc2)cc1,inactive
16,CCCCN1C(=O)C(CC(=O)NCc2cccs2)CC(C(=O)N2CCCCCC2)=C1C (stereo not given),inactive
17,COc1ccc(S(=O)(=O)/N=C2\C=C(NS(=O)(=O)c3ccccc3)C(=O)c3ccccc32)cc1,18.4 µM (active)
18,Nc1ncnc2c1ncn2[C@@H]1O[C@H](C(=O)N2CCSC2)[C@@H](O)[C@H]1O,inactive
19,CCc1nnc(NC(=O)C2CCCN2S(=O)(=O)c2ccccc2)s1 (stereo not given),inactive
20,CS(=O)(=O)N1CCCCC1c1cc(C(=O)NCc2ccccc2)no1 (stereo not given),inactive
21,Cc1cc(C)cc(OCC(=O)NNC(=O)c2cc3ccccc3oc2=O)c1,inactive
22,COc1ccc(CCNC(=O)Cc2ccc(C)cc2)cc1OC,inactive
23,O=C1c2ccccc2C(c2nc3ccccc3[nH]2)N1c1ccccc1 (stereo not given),inactive
24,O=S1(=O)CC(N2CCN(c3ccccn3)CC2)CN1Cc1ccc(F)cc1 (stereo not given),inactive
25,CCC(C)CN1C(=O)CN(S(C)(=O)=O)CC1(C)C(=O)Nc1ccc2c(c1)OCCO2 (stereo not given),inactive

row,Structure (SMILES),Potency
1,CCOc1ccc2[nH]c(=O)c(CN(Cc3nnnn3CCc3ccccc3)CC3CCCO3)cc2c1 (stereo not given),inactive
2,CC1CCN(C(=O)c2ccc(S(=O)(=O)Cc3cc(F)ccc3F)c([N+](=O)[O-])c2)CC1,11.6 µM (active)
3,O=C(Nc1nnc(C2CC2)s1)c1ccccn1,7.08 µM (active)
4,CN(C)CCN1CCN(c2cc(-c3cccc(Cl)c3)nc3ccnn23)CC1,inactive
5,Cc1cccc(S(=O)(=O)N(C)C[C@@H]2OCc3cnnn3CCCC(=O)N([C@H](C)CO)C[C@@H]2C)c1,inactive
6,Cc1nnnn1/C(=C\c1ccccc1)C(=O)OCC(=O)N1CC2(C)CC1CC(C)(C)C2 (stereo not given),23.1 µM (active)
7,CC(=O)C[C@@H]1OC[C@H](C)N1S(=O)(=O)c1ccc(C)cc1,inactive
8,CC1(C)CCc2cc(S(=O)(=O)N3CCN(c4nc(-c5cccs5)nc5ccccc45)CC3)ccc2O1,inactive
9,Cc1cc(C)c(NC(=O)C[N+](C)(C)CC(O)COc2cccc3ccccc23)c(C)c1 (stereo not given),18.4 µM (active)
10,COc1ccc(S(=O)(=O)NCCCc2ccccc2)cc1,inactive
11,CC(=O)Oc1ccc(Cn2c(C)c(C(=O)NCc3ccc(C#N)cc3)sc2=O)cc1,inactive
12,CCC(C(=O)NCc1ccccc1)n1c(Cc2cc(F)cc(F)c2)nc2ccccc21 (stereo not given),inactive
13,CCC(C)NC(=O)c1ccc(N2CCC3(CC2)OCCO3)c([N+](=O)[O-])c1 (stereo not given),inactive
14,CC(=O)c1cccc(-c2cnc3c(NC=O)cc(-c4ccc(N5CCN(C)CC5)cc4)cn23)c1,inactive
15,COc1ccc(C(=O)OCC(=O)Nc2cc(C)on2)cc1F,inactive
16,Cc1ccc(-c2c(N)nc3ncccn23)cc1,inactive
17,Cc1ccc(S(=O)(=O)N(Cc2cccc([N+](=O)[O-])c2)C(=O)N2CCN(C)CC2)cc1,inactive
18,O=c1[nH]c2ccccc2n1C1CCN(CCOc2ccccc2)CC1,inactive
19,CCC(C(=O)OCC(=O)Nc1ccc(C(=O)Nc2ccc(OC)cc2)cc1)c1ccccc1 (stereo not given),18.4 µM (active)
20,OC(c1ccccc1)c1nc(/C=C/c2ccc(C(F)(F)F)cc2)cs1 (stereo not given),inactive
21,Cc1ccc(S(=O)(=O)N2CCC(=O)N([C@H](COCc3ccccc3)C(C)C)CC2)cc1,inactive
22,COc1cc(CCN=Cc2ccccc2O)c([N+](=O)[O-])cc1OC,inactive
23,COc1ccc(C2=NOC(C(=O)NCc3ccco3)C2)cc1OC (stereo not given),6.31 µM (active)
24,COc1ccc(NC(=O)CN(C)C(=O)c2ccc(COc3ccccc3)o2)cc1,inactive
25,COc1ccc(/C=N/Nc2ccccc2C(=O)O)cc1,inactive

row,Structure (SMILES),Potency
1,O=C1c2cccc3c([N+](=O)[O-])ccc(c23)C(=O)N1CC1CCCO1 (stereo not given),23.1 µM (active)
2,Cc1ccc(C(O)c2ncc(-c3ccccc3F)[nH]2)cc1F (stereo not given),inactive
3,O=C(c1ccccc1)N1CCN(c2cc(-c3ccccc3)nc3cc(-c4cccc(Cl)c4)nn23)CC1,inactive
4,COc1ccc(CN2CCC(C)(Oc3cccc(F)c3)C2)c2ccccc12 (stereo not given),inactive
5,COCOCCn1cc(CN2CCS(=O)(=O)N(Cc3ccc(-c4ccccc4)cc3)C(CC(C)C)C2=O)nn1 (stereo not given),inactive
6,COc1cc(OC)cc(C(=O)N[C@H](C(=O)Nc2nc3ccccc3[nH]2)C(C)C)c1,1.16 µM (active)
7,COC(=O)Nc1nc2ccc(Sc3ccccc3)cc2[nH]1,1.16 µM (active)
8,O=C(COC(=O)/C=C/c1ccc(Cl)cc1)NC1CCS(=O)(=O)C1 (stereo not given),inactive
9,CSc1nc2ccc(NC(=O)c3c(F)cccc3F)cc2s1,inactive
10,COc1ccc(NC(=O)CN2C(=O)NC(C)(c3ccccc3)C2=O)cn1 (stereo not given),inactive
11,O=C(Nc1ccc(Cl)c(C(F)(F)F)c1)C1Cc2c(-c3ccccc3Oc3ccccc3)ccnc2O1 (stereo not given),inactive
12,NC(Cc1ccc(F)cc1)c1csc(Nc2nncc3ccccc23)n1 (stereo not given),23.1 µM (active)
13,CC(C)c1cc(C(=O)N(C)C2CCCN(Cc3ccccc3F)C2)n(C)n1 (stereo not given),inactive
14,CCCNC(=O)C1(C)CCN1C(=O)Cc1ccc(-c2ccccc2)cc1 (stereo not given),inactive
15,COC(=O)COc1cccc2c(=O)n(CC(=O)NCc3ccccc3)ccc12,2.59 µM (active)
16,CCOC(=O)C(=Cc1ccccc1)C(=O)c1ccccc1,inactive
17,COc1ccc(-c2cc3c(c4c2ccn4C)C2CCC3C2)cn1 (stereo not given),inactive
18,CCN(CC)C(=O)C1=C(C)N(Cc2ccc(OC)cc2)C(=O)C(CC(=O)NCCCCc2ccccc2)C1 (stereo not given),inactive
19,COc1ccc2[nH]c(C(=O)N/N=C/c3cc(OC)c(OC)c(OC)c3)cc2c1,inactive
20,COc1ccc(NS(=O)(=O)c2ccc(NC(=O)c3ccc(N(C)S(C)(=O)=O)cc3)cc2)cc1,18.4 µM (active)
21,CNc1cncc(-c2cccc(C(=O)N3CCOCC3)c2)n1,inactive
22,O=C1NC(c2ccccc2)Oc2ccccc21 (stereo not given),inactive
23,C=C1C=C(C)n2ncc(C(=O)Nc3ccccc3O)c2N1,inactive
24,Cc1ccc(S(=O)(=O)N2C[C@H]3C(=O)C[C@@H](c4cccc5ccccc45)N(S(=O)(=O)c4ccc(C)cc4)[C@H]3C[C@H]2c2ccc(Cl)cc2)cc1,inactive
25,O=C(NCc1ccccc1)C1CNCC(C(=O)NCc2ccccc2)C1 (stereo not given),inactive

# Source: PubChem BioAssay AID686970 (National Center for Advancing Translational Sciences (NCATS), 2013)
